For test [1], the target named is Calcium and integrin-binding protein 1 (Homo sapiens) (UniProt Q99828). Put plainly: Primary qHTS for Identification of Calcium Integrin Binding Protein 1 (CIB1) Competitor (AID 1508620).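 Further: GST tagged CIB1 binding a fluorescein labelled alphaIIb integrin peptide tracer; top concentration of the series differs between compounds.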 An outline of the steps:
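Fluorescence polarization competition: GST-tagged CIB1 (1 uM final) preincubated with compound 15 min at room temperature, then FITC-labelled alphaIIb peptide (100 nM final) added. After 15 min at room temperature, polarization read at Ex 480/Em 540.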
A general note: In qHTS, concentration-response curves come from the screen itself.

A short description of test [2]: Primary qHTS for small molecule stabilizers of the endoplasmic reticulum resident proteome: Secreted ER Calcium Modulated Protein (SERCaMP) assay (AID 1508630). An outline of the steps:
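The SH-SY5Y reporter protocol was run at 3 concentrations up to 38.3 uM (primary) or 11 concentrations (follow-up): 16 h compound, 100 nM thapsigargin for 4 h, then extracellular luciferase luminescence.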

Structures are written as SMILES. Inconclusive results are not listed. A call without a number means that no potency is given here. Unmarked numbers belong to inactive results. Activity calls are given as the source filed them. The call rests on the fitted dose curve; in most records, active means well fitted curve in the direction sought with a large enough effect; inconclusive means small, poorly fitted or top-dose-only effect, or another doubt; inactive means no such curve, though single readings can be large; an effect the other way counts as inactive or inconclusive.

Calcium and integrin-binding protein 1 (Homo sapiens), sequence (Q99828 whole entry, looked up): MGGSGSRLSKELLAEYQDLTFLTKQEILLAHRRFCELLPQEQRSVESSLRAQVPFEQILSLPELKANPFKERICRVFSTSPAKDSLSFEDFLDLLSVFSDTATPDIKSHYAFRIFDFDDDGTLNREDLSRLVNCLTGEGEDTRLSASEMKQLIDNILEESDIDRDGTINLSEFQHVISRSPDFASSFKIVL

As for `CC(C)(O)Cn1c(NC(=O)c2ccc(-c3cn[nH]c3)s2)nc2cc(CN3CCOCC3)ccc21`, in test [1], the Potency entry is “inactive”. For the same molecule, the outcome in test [2] was inactive.

Consider `CC(=O)NCC(=O)N1[C@H]2CC[C@H]1c1cc(Nc3ncc(C(F)(F)F)c(NC4CCC4)n3)ccc12`, for which the Potency result in test [1] was “inactive”. Also, the outcome in test [2] was inactive.

Regarding `CCc1cc(C(C)=NOCc2ccc(C3CCCCC3)c(C(F)(F)F)c2)ccc1CN1CC(C(=O)O)C1`, the Potency entry in test [1] is “inactive”. In addition, in test [2], the outcome was inactive.

With `COC1=C2C[C@@H](C)C[C@H](OC)[C@@H](O)[C@@H](C)C=C(C)[C@H](OC(N)=O)[C@@H](OC)C=CC=C(C)C(=O)NC(=CC1=O)C2=O`, the Potency entry in test [1] is “inactive”. Besides, the outcome in test [2] was inactive.

As for `COc1cc2c(cc1O)CCC1C2CC[C@@]2(C)C1CC[C@@H]2O` (some centres undefined), in test [1], the Potency entry is “inactive”. In addition, the result in test [2] was inactive.

Turning to `O=C1c2c(O)cccc2[C@@H]([C@@H]2O[C@H](CO)[C@@H](O)[C@H](O)[C@H]2O)c2cc(CO)cc(O)c21`, in test [1], the Potency result is “inactive”. Also, in test [2], the outcome was inactive.

Regarding `CNC(=O)c1ccc(Nc2cc(Nc3ccccc3S(=O)(=O)C(C)C)c3cc[nH]c3n2)nc1`, in test [1], the Potency entry was “inactive”. Also, the result in test [2] was inactive.

Regarding `C=C1C[C@@]2(O)O[C@@]3(C[C@H]2C(C)C)[C@H](C)CC[C@H]13`, the Potency result in test [1] is “inactive”. In test [2], the result was inactive.

Turning to `COc1cc(OC)cc(-c2ccc3ncc4ccc(=O)n(-c5ccc(N6CCNCC6)c(C(F)(F)F)c5)c4c3c2)c1`, the Potency result in test [1] is “inactive”. Moreover, the result in test [2] was inactive.

Take `COc1cc(C=CC(=O)CC(=O)C=Cc2ccc(O)c(OC)c2)ccc1O`: the Potency result in test [1] is “inactive”. For the same molecule, in test [2], the result was inactive.

On to `C[C@]12CCC(=O)C=C1[C@@H]1CC1[C@H]1[C@H]3[C@@H]4C[C@H]4[C@@]4(CCC(=O)O4)[C@@]3(C)CC[C@H]12` (some centres undefined), for which the Potency result in test [1] is “inactive”. Besides, the result in test [2] was inactive.

For `O=C(O)C[C@H](O)C[C@H](O)C=Cc1c(C2CC2)nc2ccccc2c1-c1ccc(F)cc1`, in test [1], the Potency result is “inactive”. In test [2], the result was inactive.

For the molecule `OCC(O)C(O)C(O)CO` (centres undefined), the Potency entry in test [1] was “inactive”. Besides, the outcome in test [2] was inactive.

As to `CC(=O)OCC(=O)[C@@]12N=C(C)O[C@H]1C[C@H]1[C@@H]3CCC4=CC(=O)C=C[C@]4(C)[C@@H]3[C@@H](O)C[C@@]12C`, the Potency result in test [1] was “inactive”. Further, in test [2], the outcome was inactive.

Consider `C=C1CCC2[C@](C)(CO)C(O)CC[C@]2(C)C1CC=C1C(=O)OCC1O` (some centres undefined), for which the Potency entry in test [1] was “inactive”. Also, the result in test [2] was inactive.

For the molecule `O=C(NCc1ccccc1)[C@H](Cc1ccccc1)NC(=O)[C@@H]1O[C@@H]1C(=O)NCCc1ccc(O)cc1`, the Potency entry in test [1] was “inactive”. For the same molecule, the outcome in test [2] was inactive.

For `CC(C)(O)[C@H]1CC[C@@](C)([C@H]2[C@@H](O)C[C@@]3(C)[C@@H]4C[C@H](O[C@@H]5O[C@H](CO)[C@@H](O)[C@H](O)[C@@H]5O)[C@H]5C(C)(C)[C@@H](O[C@@H]6OC[C@@H](O)[C@H](O)[C@@H]6O)CC[C@@]56C[C@@]46CC[C@]23C)O1`, the Potency entry in test [1] was “inactive”. The result in test [2] was inactive.

Take `COC(=O)C=CC(=O)OC`: the Potency result in test [1] is “inactive”. Moreover, in test [2], the outcome was inactive.

With `C[C@H](NCc1ccc(OCc2cccc(F)c2)cc1)C(N)=O`, the Potency entry in test [1] was “inactive”. Also, the outcome in test [2] was inactive.

On to `Cc1ccc([N+](=O)[O-])cc1S(=O)(=O)N(C)N=Cc1cnc2ccc(Br)cn12`, for which the Potency entry in test [1] was “inactive”. The outcome in test [2] was inactive.

Turning to `CON=C(C(=O)N[C@@H]1C(=O)N2C(C(=O)O)=C(CSC(=O)c3ccco3)CS[C@H]12)c1csc(N)n1`, the Potency result in test [1] was “inactive”. Further, in test [2], the outcome was inactive.

Consider `CCN1CCN(C(=O)N[C@H](C(=O)N[C@@H]2C(=O)N3C(C(=O)O)=C(CSc4nnnn4C)CS[C@@H]23)c2ccc(O)cc2)C(=O)C1=O`, for which the activity change, negative = inhibition in test [1] was -3.53% [at 12.4 µM]. In addition, in test [2], the outcome was inactive.

Consider `N#Cc1ccc(COC[C@H]2O[C@@H](n3c(NCc4ccc(Cl)c(Cl)c4)nc4c(N)ncnc43)[C@@H](O)[C@@H]2O)cc1`, for which the Potency entry in test [1] was “inactive”. In addition, the result in test [2] was inactive.

With `C[C@H](NC(=O)C(C#N)=Cc1cccc(Br)n1)c1ccccc1`, in test [1], the Potency entry was “inactive”. In test [2], the result was inactive.

`CC(C)(C)[N+]([O-])=Cc1ccc(S(=O)(=O)O)cc1S(=O)(=O)O`: the Potency entry in test [1] was “inactive”. Moreover, in test [2], the result was inactive.

Turning to `O=C(C[C@@H]1CC=CCCC(=O)O[C@H](c2ccccc2)CNC1=O)NCc1ccc(Cl)cc1`, in test [1], the Potency result was “inactive”. Further, the result in test [2] was inactive.

Regarding `CC(=O)O[C@H]1C[C@@H]2CC[C@H]3[C@H]4C[C@H]([N+]5(C)CCCCC5)[C@@H](OC(C)=O)[C@@]4(C)CC[C@@H]3[C@@]2(C)C[C@H]1N1CCCCC1`, the Potency result in test [1] is “inactive”. Moreover, the outcome in test [2] was inactive.

Take `O=c1[nH]c(=O)n([C@H]2C[C@@H](O)[C@@H](CO)O2)cc1F`: in test [1], the Potency entry is “inactive”. Besides, the outcome in test [2] was inactive.

For the molecule `CC[C@]12C=CCN3CC[C@@]4(c5cc([C@@]6(C(=O)OC)C[C@H]7C[C@@H](C(C)(F)F)CN(Cc8c6[nH]c6ccccc86)C7)c(OC)cc5N(C)[C@H]4[C@@](O)(C(=O)OC)[C@H]1OC(C)=O)[C@@H]32`, the Potency result in test [1] is “inactive”. Further, the result in test [2] was inactive.

For the molecule `CCC(C=C[C@@H]1OC(=O)C=C[C@H]1C)=C[C@H](C)CC=CC(C)=C[C@@H](C)C(=O)[C@@H](C)[C@H](O)[C@@H](C)CC(C)=CC(=O)O`, the values for the activity change, negative = inhibition in test [1] and in test [2] were 3.68% [at 2.24 µM] and 41.2% [at 1.51 µM], respectively.

`CCCNC(=O)[C@H]1O[C@H]1C(=O)N[C@H](C(=O)N1CCC[C@@H]1C(=O)OC)C(C)CC` (some centres undefined): the Potency result in test [1] was “inactive”. Also, in test [2], the result was inactive.

As for `O=C1NC(=O)[C@@H](c2cn3c4c(cccc24)CCC3)[C@H]1c1c[nH]c2ccccc12`, the Potency entry in test [1] is “inactive”. Moreover, the outcome in test [2] was inactive.

For the origin of these results see PubChem BioAssay (NCATS).
